CYP2C19 activ: activators of human cytochrome P450 2C19; P33261; recombinant CYP2C19, luciferin-H EGE luminescence; stronger effect = higher value; 0 = fully inhibited enzyme, 1 = untreated enzyme; activation factor at 5 µM; 96,000 tested, under 10 active; AID 1025;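 active means activation factor of at least 2 at 5 µM in the primary screen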;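 further: 0 = wells with 2.5 mM tranylcypromine and 1 = vehicle-only wells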
Target sequence (P33261 whole entry, looked up): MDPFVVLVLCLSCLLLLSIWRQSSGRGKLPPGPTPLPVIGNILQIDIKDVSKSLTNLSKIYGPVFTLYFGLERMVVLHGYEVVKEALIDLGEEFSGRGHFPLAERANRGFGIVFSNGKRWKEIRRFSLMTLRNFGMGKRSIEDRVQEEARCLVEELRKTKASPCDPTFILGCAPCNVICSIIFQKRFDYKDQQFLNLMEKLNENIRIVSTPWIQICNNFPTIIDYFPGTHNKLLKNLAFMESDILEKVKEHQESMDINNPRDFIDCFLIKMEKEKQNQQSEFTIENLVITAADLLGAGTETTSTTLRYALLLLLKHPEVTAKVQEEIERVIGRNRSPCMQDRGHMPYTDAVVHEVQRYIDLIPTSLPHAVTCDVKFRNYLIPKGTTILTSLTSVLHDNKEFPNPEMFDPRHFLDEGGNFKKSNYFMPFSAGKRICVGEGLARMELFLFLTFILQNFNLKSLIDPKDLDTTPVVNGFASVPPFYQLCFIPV
CYP2C19 inh: human CYP2C19 inhibition. 21% of 96,000 active. AID 778. CYP2C19 Supersomes, luciferin-H EGE luminescence, 30 min. inhibition, % at 5 µM;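 active means CYP2C19 inhibition above a set limit at 5 µM in the primary screen, cut at about 50% in these data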;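 further: plate controls were negative control wells for no effect and 2.5 mM tranylcypromine positive control for full effect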
CYP2C9 activ: CYP2C9 (human) activation; recombinant CYP2C9, luciferin-H conversion, luminescence; stronger effect = higher value; factor 1 = untreated enzyme, 0 = blocked; P11712; AID 1024; activation factor at 5 µM; 1.4% of 96,000 active;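 active means activation factor of 2 or more for CYP2C9 at a 5 µM dose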;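 further: 0 = sulfaphenazole-blocked wells and 1 = vehicle-only wells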
CYP2C9 inh: human CYP2C9 inhibition | P11712 | CYP2C9 Supersomes, luciferin-H conversion, luminescence | inhibition, % at 5 µM | 20% of 96,000 active;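 active means blocking of liver enzyme CYP2C9 beyond about 50% at 5 µM, limit read from the data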
EphB4 ephrin blk: blocks human EphB4 binding to ephrin-B2; P54760; EphB4 LBD / TNYL-RAW-Alexa532 peptide, fluorescence polarization; inhibition, % at 7 µM; 0.15% of 97,000 active;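 active means inhibition above the screen-wide mean inhibition plus 3 SD, cut at about 15% in these data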;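 further: 0% = DMSO wells and 100% = excess unlabeled TNYL-RAW peptide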
* marks the source's active call; other numbers are inactive results. A selection: hits, their analogues and other compounds. The true share with any hit is near 27%.

Results for Cc1noc(C)c1CSCC(=O)OCC(=O)Nc1sccc1C#N ?
CYP2C19 activ: 0.6; CYP2C19 inh: 38.0; CYP2C9 activ: 0.3; CYP2C9 inh: 67.2*; EphB4 ephrin blk: 4.8

Results for COc1ccc(NC(=O)Cc2ccc(Cl)cc2)cc1NC(=O)c1ccco1 ?
CYP2C19 activ: 0.3; CYP2C19 inh: 73.6*; CYP2C9 activ: 0.4; CYP2C9 inh: 64.8*; EphB4 ephrin blk: -1.7

What do the screens show for `O=C(c1ccc2c(c1)OCO2)N(c1ccc(F)cc1)C1C=CS(=O)(=O)C1` (stereo not given)?
CYP2C19 activ: 0.9; CYP2C19 inh: 12.5; CYP2C9 activ: 1; CYP2C9 inh: 1.2; EphB4 ephrin blk: 10.3

Results for CCOC(=O)NC(=O)CSc1ccccn1 ?
CYP2C19 activ: 1.1; CYP2C19 inh: -13.9; CYP2C9 activ: 1; CYP2C9 inh: -4.0; EphB4 ephrin blk: -3.8

How did CC(C)(C)C(=O)[C@@H]1[C@@H]2C(=O)N(C3CCCCC3)C(=O)[C@@H]2[C@H]2c3ccccc3C=CN12 do in these assays?
CYP2C19 activ: 0.3; CYP2C19 inh: 66.5*; CYP2C9 activ: 0.2; CYP2C9 inh: 82.0*; EphB4 ephrin blk: 2.6

What do the screens show for `C/C(=N\NC(=O)c1csc2ccccc12)c1ccc(O)cc1`?
CYP2C19 activ: 0.2; CYP2C19 inh: 84.3*; CYP2C9 activ: 2.8*; CYP2C9 inh: -175.2; EphB4 ephrin blk: 3.2

How did COC(=O)CSc1ncnc2c1sc1nc(N3CCOCC3)c3c(c12)CCCC3 do in these assays?
CYP2C19 activ: 0.9; CYP2C19 inh: 13.4; CYP2C9 activ: 0.7; CYP2C9 inh: 31.2; EphB4 ephrin blk: 4.8

How did CC(=O)Nc1cc(OC(=O)c2ccco2)cc(OC(=O)c2ccco2)c1 do in these assays?
CYP2C19 activ: 0.7; CYP2C19 inh: 26.5; CYP2C9 activ: 0.3; CYP2C9 inh: 66.1*; EphB4 ephrin blk: 1.1

How did O=C(O)c1cccc(CSc2nnc(COc3ccccc3)o2)c1 do in these assays?
CYP2C19 activ: 0.9; CYP2C19 inh: 9.3; CYP2C9 activ: 1; CYP2C9 inh: 4.4; EphB4 ephrin blk: -5.3

What do the screens show for `COc1ccc(Nc2nc(N)nc(CN3CCC(Cc4ccccc4)CC3)n2)cc1`?
CYP2C19 activ: 0.9; CYP2C19 inh: 7.6; CYP2C9 activ: 0.8; CYP2C9 inh: 21.8

How did O=[N+]([O-])c1ccc(-c2cnc(SCc3ccccc3Cl)[nH]2)cc1 do in these assays?
CYP2C19 activ: 0.9; CYP2C19 inh: 8.3; CYP2C9 activ: 0.5; CYP2C9 inh: 52.1*; EphB4 ephrin blk: -0.9

What do the screens show for `Cn1c(CN2CCN(c3ccc(Cl)cc3)CC2)nc2ccccc21`?
CYP2C19 activ: 0.4; CYP2C19 inh: 64.0*; CYP2C9 activ: 0.9; CYP2C9 inh: 14.8; EphB4 ephrin blk: -4.4

What do the screens show for `Cc1cccc(C(=O)NC(=S)N2CCN(C)CC2)c1`?
CYP2C19 activ: 1; CYP2C19 inh: 1.3; CYP2C9 activ: 0.9; CYP2C9 inh: 5.1; EphB4 ephrin blk: -1.8

Results for O=C(CCCOc1ccc(Cl)cc1Cl)N1CCc2ccccc2C1 ?
EphB4 ephrin blk: 6.1

How did CCO/C=C1\C(=O)N(c2ccccc2)C(=O)c2ccccc21 do in these assays?
CYP2C19 activ: 0.7; CYP2C19 inh: 26.5; CYP2C9 activ: 0.8; CYP2C9 inh: 18.1

How did CC(=O)Nc1nnc(CCN2CCCCC2)s1 do in these assays?
CYP2C19 activ: 1; CYP2C19 inh: -0.6; CYP2C9 activ: 1.2; CYP2C9 inh: -24.0; EphB4 ephrin blk: 2.1

Results for CN(CC(=O)Nc1ccncc1)S(=O)(=O)c1ccc(Br)cc1 ?
CYP2C19 activ: 0; CYP2C19 inh: 99.5*; CYP2C9 activ: 0.2; CYP2C9 inh: 76.6*; EphB4 ephrin blk: 0.7

What do the screens show for `COC(=O)c1ccc(OCCOc2ccccc2)cc1`?
CYP2C19 activ: 0.3; CYP2C19 inh: 67.2*; CYP2C9 activ: 0.5; CYP2C9 inh: 54.4*; EphB4 ephrin blk: -5.3

How did CN(C)c1ccc(C2C3=C(CCCC3=O)OC3=C2C(=O)CCC3)cc1 do in these assays?
CYP2C19 activ: 1; CYP2C19 inh: -0.8; CYP2C9 activ: 1; CYP2C9 inh: 0.2; EphB4 ephrin blk: 2.9

Results for Cc1ccc(-c2csc3ncnc(Sc4nnc(CN5CCCCCC5=O)o4)c23)cc1 ?
CYP2C19 activ: 0.5; CYP2C19 inh: 51.8*; CYP2C9 activ: 0.2; CYP2C9 inh: 83.1*; EphB4 ephrin blk: 0.8

What do the screens show for `CC(C)CCN1C(=O)c2ccccc2C1C(=O)NCc1cccnc1` (stereo not given)?
CYP2C19 activ: 0.4; CYP2C19 inh: 61.6*; CYP2C9 activ: 0.8; CYP2C9 inh: 19.3; EphB4 ephrin blk: 1.4

How did Clc1ccc2c(c1)CNc1c(ncnc1N1CCOCC1)O2 do in these assays?
CYP2C19 activ: 0; CYP2C19 inh: 99.4*; CYP2C9 activ: 0.4; CYP2C9 inh: 55.7*; EphB4 ephrin blk: -7.8

How did COc1cc(CN(C)Cc2ccccc2)cc(OC)c1O do in these assays?
CYP2C19 activ: 0.3; CYP2C19 inh: 65.0*; CYP2C9 activ: 0.7; CYP2C9 inh: 28.1; EphB4 ephrin blk: 3.0

Results for CCOC(=O)N1CCC(N2C(=O)c3ccccc3C2Nc2cc(C(=O)OC)cc(C(=O)OC)c2)CC1 (stereo not given) ?
CYP2C19 activ: 0.3; CYP2C19 inh: 73.1*; CYP2C9 activ: 0.3; CYP2C9 inh: 65.6*; EphB4 ephrin blk: -6.9

Results for CCn1c(SCc2nc3ccccc3s2)nnc1-c1cccs1 ?
CYP2C19 activ: 0; CYP2C19 inh: 98.5*; CYP2C9 activ: 0.5; CYP2C9 inh: 54.1*; EphB4 ephrin blk: 2.7

Results for COc1ccc(NC2=NCC(=O)N2c2ccccc2F)cc1 ?
CYP2C19 activ: 0.9; CYP2C19 inh: 6.0; CYP2C9 activ: 1.2; CYP2C9 inh: -16.7; EphB4 ephrin blk: -1.6

What do the screens show for `Cc1ccc(S(=O)(=O)NCc2nc3ccccc3[nH]2)cc1`?
CYP2C19 activ: 0.5; CYP2C19 inh: 45.6; CYP2C9 activ: 0.6; CYP2C9 inh: 43.3; EphB4 ephrin blk: 0.8

Results for CCC1c2ccc(C)n2CCN1C(=O)Nc1ccc(F)cc1 (stereo not given) ?
CYP2C19 activ: 0.7; CYP2C19 inh: 27.7; CYP2C9 activ: 0.8; CYP2C9 inh: 15.1; EphB4 ephrin blk: 11.1

Results for C/C(Nc1ccc(C)cc1)=C(/C#N)C(N)=O ?
CYP2C19 activ: 0.7; CYP2C19 inh: 26.5; CYP2C9 activ: 0.8; CYP2C9 inh: 17.5; EphB4 ephrin blk: -1.1

How did COc1cccc(CN2CCSCC2)c1 do in these assays?
CYP2C19 activ: 0.7; CYP2C19 inh: 33.1; CYP2C9 activ: 0.9; CYP2C9 inh: 5.7; EphB4 ephrin blk: -3.4

Results for Cc1nc2sccn2c1P(c1c(C)nc2sccn12)c1c(C)nc2sccn12 ?
CYP2C19 activ: 0.3; CYP2C19 inh: 72.3*; CYP2C9 activ: 0.4; CYP2C9 inh: 63.0*

How did COc1ccc2c(c1)c(=O)c(Br)c(C)n2Cc1ccccc1 do in these assays?
CYP2C19 activ: 0.8; CYP2C19 inh: 19.2; CYP2C9 activ: 1; CYP2C9 inh: -4.7

Results for CCCc1nc2ccccc2c(=O)n1/N=C/c1c(C)[nH]n(-c2ccc(C)cc2)c1=O ?
CYP2C19 activ: 0.9; CYP2C19 inh: 12.3; CYP2C9 activ: 0.3; CYP2C9 inh: 67.4*; EphB4 ephrin blk: 2.2
